Laboratory results: article PMC11006913
Residue numbers refer to the chain shown, from its start.

Experiments:
Assay in all cases: PBM; 200 nM protein, PBS
Details in all cases: dsDNA, one strand shown
[1] = target: T1, SIX6 (Homo sapiens, UniProt O95475 114-200, L167I)
T1 sequence: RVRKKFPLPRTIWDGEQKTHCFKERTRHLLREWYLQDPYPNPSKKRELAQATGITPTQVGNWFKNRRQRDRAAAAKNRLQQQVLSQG

[2] = target: T2, SIX6 (Homo sapiens, UniProt O95475 114-200, L143V)
T2 sequence: T1 sequence with L30V, I54L

[3] = target: T3, SIX6 (Homo sapiens, UniProt O95475 114-200, H141N)
T3 sequence: T1 sequence with H28N, I54L

[4] = target: T4, SIX6 (Homo sapiens, UniProt O95475 114-200, T165P)
T4 sequence: T1 sequence with T52P, I54L

[5] = target: T5, SIX6 (Homo sapiens, UniProt O95475 114-200, L167M)
T5 sequence: T1 sequence with I54M

[6] = target: T6, SIX6 (Homo sapiens, UniProt O95475 114-200, L143M)
T6 sequence: T1 sequence with L30M, I54L

[7] = target: T7, SIX6 (Homo sapiens, UniProt O95475 114-200, L143I)
T7 sequence: T1 sequence with L30I, I54L

[8] = target: T8, SIX6 (Homo sapiens, UniProt O95475 114-200, T165G)
T8 sequence: T1 sequence with T52G, I54L

[9] = target: T9, SIX6 (Homo sapiens, UniProt O95475 114-200, T139Q)
T9 sequence: T1 sequence with T26Q, I54L

[10] = target: T10, SIX6 (Homo sapiens, UniProt O95475 114-200, T165A)
T10 sequence: T1 sequence with T52A, I54L

[11] = target: T11, SIX6 (Homo sapiens, UniProt O95475 114-200, L167V)
T11 sequence: T1 sequence with I54V

[12] = target: T12, SIX6 (Homo sapiens, UniProt O95475 114-200)
T12 sequence: T1 sequence with I54L

[13] = target: T13, SIX6 (Homo sapiens, UniProt O95475 114-200, T165I)
T13 sequence: T1 sequence with T52I, I54L

[14] = target: NKX3-2 (Homo sapiens, UniProt P78367 192-278, P234S)
Chain of NKX3-2 (Homo sapiens, UniProt P78367 192-278, P234S) (P78367 192-278 P234S): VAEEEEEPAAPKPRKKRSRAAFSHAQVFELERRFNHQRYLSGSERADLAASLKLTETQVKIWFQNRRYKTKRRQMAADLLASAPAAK

[15] = target: NKX3-2 (Homo sapiens, UniProt P78367 192-278)
Chain of NKX3-2 (Homo sapiens, UniProt P78367 192-278) (P78367 192-278): as the sequence (P78367 192-278 P234S) above, with S43P counted along it

Row | Sequence | binding signal [1] | binding signal [2] | binding signal [3] | binding signal [4] | binding signal [5] | binding signal [6] | binding signal [7] | binding signal [8] | binding signal [9] | binding signal [10] | binding signal [11] | binding signal [12] | binding signal [13] | binding signal [14] | binding signal [15]
1 | CAGGACCG | 9.24 upbm affinity estimate (log intensity, higher = more binding, comparable within an allelic series) | 9.05 upbm affinity estimate (log intensity, higher = more binding, comparable within an allelic series) | 9.24 upbm affinity estimate (log intensity, higher = more binding, comparable within an allelic series) | 9.18 upbm affinity estimate (log intensity, higher = more binding, comparable within an allelic series) | 9.01 upbm affinity estimate (log intensity, higher = more binding, comparable within an allelic series) | 9.2 upbm affinity estimate (log intensity, higher = more binding, comparable within an allelic series) | 9.14 upbm affinity estimate (log intensity, higher = more binding, comparable within an allelic series) | 9.28 upbm affinity estimate (log intensity, higher = more binding, comparable within an allelic series) | 9.23 upbm affinity estimate (log intensity, higher = more binding, comparable within an allelic series) | 9.16 upbm affinity estimate (log intensity, higher = more binding, comparable within an allelic series) | 9.19 upbm affinity estimate (log intensity, higher = more binding, comparable within an allelic series) | 9.17 upbm affinity estimate (log intensity, higher = more binding, comparable within an allelic series) | 9.13 upbm affinity estimate (log intensity, higher = more binding, comparable within an allelic series) |  | 
2 | AGATCCTC | 10.5 upbm affinity estimate (log intensity, higher = more binding, comparable within an allelic series) | 9.98 upbm affinity estimate (log intensity, higher = more binding, comparable within an allelic series) | 10.3 upbm affinity estimate (log intensity, higher = more binding, comparable within an allelic series) | 9.64 upbm affinity estimate (log intensity, higher = more binding, comparable within an allelic series) |  | 10.5 upbm affinity estimate (log intensity, higher = more binding, comparable within an allelic series) | 9.91 upbm affinity estimate (log intensity, higher = more binding, comparable within an allelic series) |  | 10.6 upbm affinity estimate (log intensity, higher = more binding, comparable within an allelic series) | 10.4 upbm affinity estimate (log intensity, higher = more binding, comparable within an allelic series) | 10.2 upbm affinity estimate (log intensity, higher = more binding, comparable within an allelic series) | 10.4 upbm affinity estimate (log intensity, higher = more binding, comparable within an allelic series) |  |  | 
3 | GGTATCAC | 11.6 upbm affinity estimate (log intensity, higher = more binding, comparable within an allelic series) | 10.5 upbm affinity estimate (log intensity, higher = more binding, comparable within an allelic series) | 11.6 upbm affinity estimate (log intensity, higher = more binding, comparable within an allelic series) | 9.55 upbm affinity estimate (log intensity, higher = more binding, comparable within an allelic series) | 10.9 upbm affinity estimate (log intensity, higher = more binding, comparable within an allelic series) | 11.2 upbm affinity estimate (log intensity, higher = more binding, comparable within an allelic series) | 10.6 upbm affinity estimate (log intensity, higher = more binding, comparable within an allelic series) | 11.8 upbm affinity estimate (log intensity, higher = more binding, comparable within an allelic series) | 11.6 upbm affinity estimate (log intensity, higher = more binding, comparable within an allelic series) | 11.6 upbm affinity estimate (log intensity, higher = more binding, comparable within an allelic series) | 11.4 upbm affinity estimate (log intensity, higher = more binding, comparable within an allelic series) | 11.3 upbm affinity estimate (log intensity, higher = more binding, comparable within an allelic series) | 11.4 upbm affinity estimate (log intensity, higher = more binding, comparable within an allelic series) |  | 
4 | ATCGTGTC | 10.1 upbm affinity estimate (log intensity, higher = more binding, comparable within an allelic series) | 9.87 upbm affinity estimate (log intensity, higher = more binding, comparable within an allelic series) | 10.2 upbm affinity estimate (log intensity, higher = more binding, comparable within an allelic series) | 9.63 upbm affinity estimate (log intensity, higher = more binding, comparable within an allelic series) | 9.93 upbm affinity estimate (log intensity, higher = more binding, comparable within an allelic series) |  | 9.97 upbm affinity estimate (log intensity, higher = more binding, comparable within an allelic series) | 10.3 upbm affinity estimate (log intensity, higher = more binding, comparable within an allelic series) |  | 10.3 upbm affinity estimate (log intensity, higher = more binding, comparable within an allelic series) |  | 10.3 upbm affinity estimate (log intensity, higher = more binding, comparable within an allelic series) |  |  | 
5 | AAGGCCGC | 8.93 upbm affinity estimate (log intensity, higher = more binding, comparable within an allelic series) | 8.99 upbm affinity estimate (log intensity, higher = more binding, comparable within an allelic series) | 8.93 upbm affinity estimate (log intensity, higher = more binding, comparable within an allelic series) | 8.98 upbm affinity estimate (log intensity, higher = more binding, comparable within an allelic series) | 8.92 upbm affinity estimate (log intensity, higher = more binding, comparable within an allelic series) | 8.92 upbm affinity estimate (log intensity, higher = more binding, comparable within an allelic series) | 8.97 upbm affinity estimate (log intensity, higher = more binding, comparable within an allelic series) | 8.93 upbm affinity estimate (log intensity, higher = more binding, comparable within an allelic series) | 8.96 upbm affinity estimate (log intensity, higher = more binding, comparable within an allelic series) | 8.9 upbm affinity estimate (log intensity, higher = more binding, comparable within an allelic series) | 8.89 upbm affinity estimate (log intensity, higher = more binding, comparable within an allelic series) | 8.92 upbm affinity estimate (log intensity, higher = more binding, comparable within an allelic series) | 8.95 upbm affinity estimate (log intensity, higher = more binding, comparable within an allelic series) | 10.5 upbm affinity estimate (log intensity, higher = more binding, comparable within an allelic series) | 10.6 upbm affinity estimate (log intensity, higher = more binding, comparable within an allelic series)
